Many of the other results were omitted from the sample, so hits are more common in it than they were.
RmlC RmlD mix = RmlC and RmlD coupled enzyme inhibitors, primary screen, biochemical, 384-well, compound mixtures, retest; RmlC/RmlD coupled enzyme inhibition, 384-well mixture HTS; 110,000 tested, 0.39% active; inhibition, % at 5.5 µM; in the data active means inhibition above about 30%, passing the limit was not always enough; inconclusive means no clear call, values can overlap the other calls
HIV RNase H inh-1 = HIV-1 RT RNase H inhibitors, primary screen, biochemical, fluorescence. 65,000 tested, 1.9% active. AID 565, 2006. RT-RNase H RNA/DNA duplex cleavage. inhibition, % at 10 µM. Gag-Pol polyprotein (Human immunodeficiency virus type 1 group M subtype B (isolate …; in the data active means inhibition above about 50%
HIV RNase H inh-2 = HIV-1 RT RNase H inhibitors, retest, confirmation, biochemical; shares compounds with HIV RNase H inh-1; Recombinant RT RNase H, fluorescent RNA/DNA duplex cleavage; inhibition, % at 10 µM; 1,000 tested, 39% active; in the data active means inhibition above about 48%; inconclusive means no clear call, values can overlap the other calls
Numbers stand for hits.

`CC1(C)C(=O)OC(c2c(F)c(F)c(F)c(F)c2F)C2(CCCCC2)C1=O` (stereo not drawn) gave RmlC RmlD mix inactive and HIV RNase H inh-1 inactive.
`CCOC(=O)c1c(N)sc(-c2ccccc2)c1C` gave RmlC RmlD mix inactive.
Screening O=C(c1coc(=O)c(Br)c1)N1CCCc2ccccc21 returned RmlC RmlD mix inactive and HIV RNase H inh-1 inactive.
`C=CCn1c(SCC(=O)Nc2c(C)n(C)n(-c3ccccc3)c2=O)nc2sc(C)c(-c3ccccc3)c2c1=O` gave RmlC RmlD mix inactive.
CCCCN1C(=S)SC(C)(C)C1/[N+]([O-])=C/c1cccnc1 (stereo not drawn) was read as RmlC RmlD mix inactive.
`Oc1ccc(N2CCN(C(c3ccncc3)c3nnnn3C3CCCC3)CC2)cc1` (stereo not drawn) gave RmlC RmlD mix inactive, HIV RNase H inh-1 79 and HIV RNase H inh-2 inconclusive.
For O=C(CNC(=O)c1ccc(Cl)cc1Cl)NCCCn1ccnc1 the results were RmlC RmlD mix inactive.
`CCOc1ccc(N2Cc3ccccc3C2)cc1` gave RmlC RmlD mix inactive, HIV RNase H inh-1 73 and HIV RNase H inh-2 61.
For CC1=C(C(=O)Nc2ccc(Cl)cc2)C(c2cccs2)n2nnnc2N1 (stereo not drawn) the results were RmlC RmlD mix inactive, HIV RNase H inh-1 73 and HIV RNase H inh-2 inactive.
For O=C(CCCn1c(SCC(=O)c2ccc(O)c(O)c2)nc2ccccc2c1=O)NCC1CCCO1 (stereo not drawn) the results were RmlC RmlD mix inactive, HIV RNase H inh-1 95 and HIV RNase H inh-2 71.
C=CCn1c(SCC(=O)NC(=O)NCc2ccco2)nc2sc(C)c(C)c2c1=O was read as RmlC RmlD mix inactive, HIV RNase H inh-1 92 and HIV RNase H inh-2 63.
`c1csc(-c2nc3nc4ccccc4nc3n2Cc2ccc3c(c2)OCO3)c1` gave RmlC RmlD mix inactive and HIV RNase H inh-1 inactive.
COCCNC(=O)c1c(N)sc2c1CCCC2 was read as RmlC RmlD mix inactive, HIV RNase H inh-1 63 and HIV RNase H inh-2 inactive.
For O=C(CCCn1c(SCC(=O)NC2CCCCC2)nc2ccccc2c1=O)NCC1CCCO1 (stereo not drawn) the results were RmlC RmlD mix inactive and HIV RNase H inh-1 inactive.
`CCOC(=O)N1CCC(N2C(=O)c3ccc(C(=O)NC4CCCCCC4)cc3C2=O)CC1` gave HIV RNase H inh-1 64 and HIV RNase H inh-2 inactive.
`Cc1ccc(-n2c(O)c(C=Nc3ccccc3N)c(=O)[nH]c2=O)cc1C` gave RmlC RmlD mix inactive and HIV RNase H inh-1 inactive.
`Cn1cnnc1SCC(=O)Nc1sc2c(c1C(N)=O)CCC2` gave RmlC RmlD mix inactive, HIV RNase H inh-1 75 and HIV RNase H inh-2 inactive.
For CCOC(=O)c1c(C)n(-c2ccc(C)cc2)c2c(C(C(C)=O)C(=O)O)c(Br)c(O)c(O)c12 (stereo not drawn) the results were RmlC RmlD mix inactive.
`N#Cc1ccc(Nc2ccccc2)c(N)c1` gave RmlC RmlD mix inactive.
For CCc1nc(SCC(=O)N2c3ccccc3CC2C)c2c(C)c(C)sc2n1 (stereo not drawn) the results were RmlC RmlD mix inactive.
`O=C(Cn1ccc2ccccc2c1=O)NCCC(=O)N1CCN(c2cccc(C(F)(F)F)c2)CC1` gave RmlC RmlD mix inactive and HIV RNase H inh-1 inactive.
`COc1cccc(-c2[nH]nc3c2C(c2ccoc2)C(C#N)=C(N)O3)c1` (stereo not drawn) gave RmlC RmlD mix inactive.
Screening CC1=C(C)/C(=N/OC(=O)c2cccc([N+](=O)[O-])c2)C=CC1=O returned RmlC RmlD mix inactive.
Screening CC(C)OC(=O)CSc1nnc(-c2ccc(C(C)(C)C)cc2)n1N returned HIV RNase H inh-1 82 and HIV RNase H inh-2 63.
Screening CSc1nnc(-c2ccco2)c(-c2ccco2)n1 returned RmlC RmlD mix inactive, HIV RNase H inh-1 77 and HIV RNase H inh-2 inactive.
COc1ccc(NC(=O)CN(c2cc(C)cc(C)c2)S(=O)(=O)c2c(C)n[nH]c2C)cc1 was read as RmlC RmlD mix inactive and HIV RNase H inh-1 inactive.
For CCOC(=O)CC(=O)CSc1nc2c(c(C)c1C#N)CCC2 the results were HIV RNase H inh-1 inactive.
COc1ccc2ccccc2c1C1CC(=O)N2CN(C)CSC2=C1C#N (stereo not drawn) was read as RmlC RmlD mix inactive, HIV RNase H inh-1 68 and HIV RNase H inh-2 inactive.
Cc1cc(NCCN2CCOCC2)n2c(nc3ccccc32)c1C#N was read as RmlC RmlD mix inactive and HIV RNase H inh-1 inactive.
For CCC1CCCCN1S(=O)(=O)c1ccc(C(=O)Nc2nnc(-c3cccs3)o2)cc1 (stereo not drawn) the results were HIV RNase H inh-1 inactive.
Nc1sc2c(c1C(=O)NC1CCS(=O)(=O)C1)CCC2 (stereo not drawn) was read as RmlC RmlD mix inactive, HIV RNase H inh-1 66 and HIV RNase H inh-2 74.
`CCOC(=O)c1sc(NC(=O)CSc2nc3c(c(=O)n2-c2ccc(F)cc2)SCC3)c(C(=O)OCC)c1C` gave RmlC RmlD mix inactive.
For CC1CC(C)CN(S(=O)(=O)c2ccc(C(=O)Nc3nnc(-c4cccs4)o3)cc2)C1 (stereo not drawn) the results were HIV RNase H inh-1 74 and HIV RNase H inh-2 inconclusive.
For Cc1nc2ccccc2c(=O)n1NC(=O)COc1ccccc1 the results were RmlC RmlD mix inactive and HIV RNase H inh-1 inactive.
`NC(=O)c1c(NC(=O)CN2CCCC2)sc2c1CCCC2` gave RmlC RmlD mix inactive and HIV RNase H inh-1 inactive.
For COc1ccc(C)cc1NC(=O)c1cnc2n(c1=O)CCS2 the results were RmlC RmlD mix inactive and HIV RNase H inh-1 inactive.
COc1ccc(C[C@H]2c3cc(O)c(OC)cc3CC[N+]2(C)[O-])cc1O (stereo partly drawn) was read as RmlC RmlD mix inactive.
`CC(C)c1c(C#N)c(N)nc(SCC(=O)c2cc3ccccc3oc2=O)c1C#N` gave RmlC RmlD mix inactive, HIV RNase H inh-1 75 and HIV RNase H inh-2 inactive.
For CNC(=O)c1c(N)sc2c1CCCCC2 the results were RmlC RmlD mix inactive, HIV RNase H inh-1 84 and HIV RNase H inh-2 inconclusive.
`COc1ccccc1N1CCN(C(c2cc3cc(C)ccc3[nH]c2=O)c2nnnn2C2CCCC2)CC1` (stereo not drawn) gave RmlC RmlD mix inactive, HIV RNase H inh-1 54 and HIV RNase H inh-2 inactive.
Screening COC(=O)c1ccc2c(c1)NC(=O)C(N1CCCCC1)S2 (stereo not drawn) returned RmlC RmlD mix inactive and HIV RNase H inh-1 inactive.
`C=C(C)CSc1nc2c(cc1C#N)CCC2` gave RmlC RmlD mix inactive and HIV RNase H inh-1 inactive.
Screening COc1ccc(CN2C(=O)CS(=O)CC2=O)cc1OC returned RmlC RmlD mix inactive.
Cc1oc2c(O)c(O)ccc2c(=O)c1-c1cnn(-c2ccccc2)c1 was read as RmlC RmlD mix inactive and HIV RNase H inh-1 inactive.
Screening Cc1ccc(C)c(N2CCN(C(=O)CCS(=O)(=O)c3cccc4nonc34)CC2)c1 returned RmlC RmlD mix inactive and HIV RNase H inh-1 inactive.

High-throughput results deposited in PubChem BioAssay by several laboratories.
